# Source: PubChem BioAssay
# ERAP1 inh = blocks human ERAP1 aminopeptidase activity | recombinant ERAP1, Leu-AMC fluorescence, 60 min | inhibition, % at 10.7 µM | 340,000 tested, 0.15% active | AID 652197;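 active = mean replicate inhibition of at least 30%, or all replicates individually reaching that 30% level; inactive = mean below 30% and not every replicate reaching it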;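 note: 0% = neutral control wells and 100% = L-leucinethiol positive control wells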
# FGF22 binding-1 = binders of recombinant human FGF22 by thermal shift | activity (Tm shift, normalised), % at 9.99 µM | AID 651658 | Q9HCT0 | 340,000 tested, 1.5% active | SYPRO orange fluorescence; percent of sucrose octasulfate shift, DMSO zero;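 active = mean Tm shift, scaled 0 neutral to 100 positive control, at about 1.3% or above, every replicate too, limit read from the data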
# SIRT5 inh = sirtuin-5 (human) deacylase inhibition | Q9NXA8 | Purified SirT5, succinyl-peptide AMC, trypsin-coupled fluorescence | inhibition, % at 15 µM | 330,000 tested, 1.1% active | AID 652115; in the data active = inhibition above about 15%
# Target sequence (Q9NXA8 whole entry, looked up): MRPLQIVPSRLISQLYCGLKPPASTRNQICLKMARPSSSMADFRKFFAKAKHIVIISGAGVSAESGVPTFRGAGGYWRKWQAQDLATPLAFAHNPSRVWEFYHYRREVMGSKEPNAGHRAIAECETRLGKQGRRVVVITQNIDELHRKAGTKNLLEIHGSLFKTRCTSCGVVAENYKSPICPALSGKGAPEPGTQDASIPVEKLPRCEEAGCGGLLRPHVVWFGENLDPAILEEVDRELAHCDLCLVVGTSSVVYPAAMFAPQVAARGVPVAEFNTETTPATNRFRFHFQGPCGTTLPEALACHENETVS
# Casp6 inh = caspase-6 (human) enzyme inhibition | P55212 | purified caspase-6, Z-VEID-R110 cleavage fluorescence | inhibition, % at 12.5 µM | 350,000 tested, 0.53% active | AID 686996;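 active = mean inhibition across replicates at least about 35%, with every replicate also reaching that limit, limit read from the data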;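 note: 0% = median of neutral control wells and 100% = no fluorescence left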
# Target sequence (P55212 24-179 limits assumed): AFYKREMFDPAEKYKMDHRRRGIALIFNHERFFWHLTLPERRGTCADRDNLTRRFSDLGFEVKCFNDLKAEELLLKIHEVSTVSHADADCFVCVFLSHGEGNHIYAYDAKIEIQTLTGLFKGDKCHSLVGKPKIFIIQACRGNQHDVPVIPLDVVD
# Target sequence (P55212 194-293 limits assumed): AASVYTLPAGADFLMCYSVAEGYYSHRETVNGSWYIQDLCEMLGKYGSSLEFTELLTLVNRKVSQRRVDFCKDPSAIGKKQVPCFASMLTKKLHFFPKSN
# FGF22 binding-2 = FGF22 (human) binding in thermal shift; shares compounds with FGF22 binding-1; recombinant FGF22 thermal shift, SYPRO orange fluorescence; thermal shift activity, °C (ΔTm) at 38 µM; 1,000 tested, 2% active; AID 720646;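 active = fitted rise in melting shift crosses a set limit at or below the top valid dose tested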
# FGF22 TSA DP = binders of human FGF22 by thermal shift; shares compounds with FGF22 binding-1; Thermal shift assay, SYPRO orange, melting temperature shift; Tm shift (activity), % at 38 µM; 50 tested, under 10 active; AID 743017;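 active = compounds whose fitted dose curve of melting temperature shift rises past a set threshold within the tested doses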
# TSA no protein = counter-screen for FGF22 binders: compound-only thermal shift, no protein; shares compounds with FGF22 binding-1; AC50, µM (titrated, usually from 38 µM); 1,000 tested, 2% active; compound-only SYPRO orange thermal shift counter-screen;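 active = rising signal whose fitted curve reaches the 0.54 level within the top valid dose, showing a melting point, actives reach about 13 µM in these data; inactive = the rest, including activity in the opposite direction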; note: value is where the raw curve crosses a fixed level and not half-maximal
# Starred values were filed as active, the others as inactive; i = inactive; . = no result given; ! = not active in a repeat; [ ] = another dose, or the depositor's remark. This is a sample that favours compounds with a hit; in the whole collection about 3.1% have one here.
SMILES,ERAP1 inh,FGF22 binding-1,SIRT5 inh,Casp6 inh,FGF22 binding-2,TSA no protein,others
COc1ccc(CN(C)C[C@@H]2Oc3ccc(NC(=O)NC(C)C)cc3C(=O)N([C@H](C)CO)C[C@@H]2C)cc1,2.7,73.0*,-2.3,1.7,-0.025[42 µM],i,
C[C@@H]1CN([C@@H](C)CO)S(=O)(=O)c2ccc(C3=CCCCC3)cc2O[C@@H]1CN(C)C(=O)Cc1ccncc1,1.3,-0.1,1.1,-0.9,.,.,
COCC(=O)Nc1ccc2c(c1)[C@H]1C[C@@H](CC(=O)NCCN3CCCCC3)O[C@H](CO)[C@H]1O2,-1.7,1.3*,0.8,-0.8,0.065,i,
O=C(NN1C(=O)CSC1=S)C(=O)NN1C(=O)CSC1=S,-1.2,2.4*,49.8*,51.0*,-0.042,i,
CC1=C2[C@@H](c3ccccc3)OB(O)C[C@@H]2n2c(=O)n(-c3ccccc3)c(=O)n2C1,3.2,1.3*,1.7,-0.7,-0.177,i,
Cc1nnc(NS(=O)(=O)c2ccc(N)cc2)s1,0.9,-0.1,-0.1,5.2,.,.,
COc1ccc(C)cc1NC(=O)C1CCN(S(=O)(=O)c2cccs2)CC1,1.3,1.9*,-0.8,3.2,0.011,i,
Cc1noc(C)c1NC(=O)N(C)C[C@@H]1OCCCC[C@@H](C)Oc2ccc(NS(=O)(=O)c3ccc(Cl)cc3)cc2C(=O)N([C@H](C)CO)C[C@@H]1C,-4.2,.,-0.2,0.4,.,.,
CCCNC(=O)N1CC(=O)N2[C@H](CO)[C@@H](c3ccc(-c4cccc(C)c4)cc3)[C@@H]2C1,1.1,2.2*,-0.5,1.9,0.222[42 µM],i,
COc1cc(C(=S)N2CCOCC2)ccc1OC(=O)c1ccccc1,-1.5,-0.2,-1.0,2.7,.,.,
CCC(C)[C@H](NC(=O)N1CCn2c1nc1ccccc12)C(=O)NCCc1ccccc1 (stereo not given in full),-2.5,14.2*,-5.1,0.7,0.016,i,
C[C@@H]1CN([C@@H](C)CO)C(=O)c2cc(NS(C)(=O)=O)ccc2O[C@H]1CN(C)Cc1ccc(Cl)c(Cl)c1,-0.3,-0.1,-2.9,0.4,.,.,
CC(=O)Nc1ccc2c(c1)C(=O)N(C)[C@@H]1CC[C@H](CC(=O)NCc3ccc(Cl)cc3)O[C@H]1CO2,0.1,-0.1,5.0,-0.4,.,.,
CC(=O)Nc1cccc(NC(=O)c2ccc3[nH]c(C)c(C)c3c2)c1,2.3,1.9*,-2.5,-0.4,-0.012,i,FGF22 TSA DP=-0.2
O=C(OCC(=O)c1ccc[nH]1)c1ccc([N+](=O)[O-])cc1,0.2,0.1,-0.8,0.0,.,.,
CCOC(=O)c1oc2cc(O)c(CC)cc2c(=O)c1-c1cscn1,7.0,0.7,3.7,2.3,.,.,
C[C@@H]1CCCCO[C@H](CN(C)C(=O)NC2CCCCC2)[C@H](C)CN([C@@H](C)CO)C(=O)c2cc(NC(=O)c3ccccc3)ccc2O1,.,-0.3,.,.,.,.,
COc1ccccc1N1CCN(S(=O)(=O)c2cn(C)c(=O)n(C)c2=O)CC1,8.0,-0.2,-0.5,-0.8,.,.,
CNC[C@@H]1Oc2c(NS(=O)(=O)c3ccc(OC)cc3)cccc2C(=O)N([C@@H](C)CO)C[C@@H]1C,3.6,3.6*,-2.6,-2.8,0.139,i,
C[C@@H]1CN([C@@H](C)CO)C(=O)c2cc(NC(=O)C3CCCCC3)ccc2O[C@H]1CN(C)S(=O)(=O)c1ccccc1,-1.1,-0.5,-1.8,0.2,.,.,
O=C(Nc1ccc(C(=O)O)cc1)Nc1ccc([N+](=O)[O-])cc1,-55.7,1.9*,-1.3,0.8,0.089,i,
C[C@H]1CCCCO[C@H](CN(C)C(=O)CCCN(C)C)[C@@H](C)CN([C@@H](C)CO)C(=O)c2cc(NC(=O)c3ccncc3)ccc2O1,.,-0.5,.,.,.,.,
Cc1ccc(NC(=O)c2sc3ncn(CC(=O)N4CCN(c5ccccn5)CC4)c(=O)c3c2C)cc1F,0.0,1.4*,-1.1,3.9,0.091,i,
Cc1cc(NC(=O)Nc2ccc3c(ccn3C)c2)sn1,-3.1,2.8*,8.6,0.0,0.141,i,FGF22 TSA DP=0.0
O=C(Nc1ccc(F)cc1)N1CCCCN2[C@H](C1)[C@H](c1ccc(C#Cc3ccccc3)cc1)[C@@H]2CO,1.4,-0.8,2.1,-1.9,.,.,
SMILES,ERAP1 inh,FGF22 binding-1,SIRT5 inh,Casp6 inh,FGF22 binding-2,TSA no protein,others
C[C@@H]1CN([C@@H](C)CO)C(=O)c2cc(NC(=O)Nc3ccc(C(F)(F)F)cc3)ccc2O[C@@H]1CN(C)Cc1ccc(C(=O)O)cc1,-0.9,2.5*,-0.5,0.5,0.03,i,
O=C(COc1ccccc1)NCC(=O)NC1CCCCC1,-3.7,1.9*,-5.8,-0.3,0.062,i,
N#C[C@@H]1[C@H](c2ccccc2C2=CCCC2)[C@H](CO)N1C(=O)NC1CCCCC1,2.6,.,-2.9,2.2,.,.,
CNC[C@H]1Oc2c(NS(=O)(=O)c3cccs3)cccc2C(=O)N([C@@H](C)CO)C[C@@H]1C,-3.7,-0.3,-3.0,1.2,.,.,
CN(C)CC(=O)Nc1ccc2c(c1)[C@H]1C[C@@H](CC(=O)NCC3CC3)O[C@H](CO)[C@H]1O2,2.7,1.3*,1.7,2.3,-0.018,i,
C[C@@H]1CN([C@@H](C)CO)C(=O)c2cccc(NS(=O)(=O)c3ccc(Cl)cc3)c2O[C@@H]1CN(C)Cc1ccc(Cl)c(Cl)c1,-1.7,-0.1,5.5,.,.,.,
O=C(Nc1ccc2c(c1)[C@@H]1C[C@H](CC(=O)N3CCCCC3)O[C@@H](CO)[C@@H]1O2)NC1CCCC1,-1.3,20.3*,0.3,3.6,0.177,i,
O=C(NCC[C@H]1CC[C@H](NS(=O)(=O)c2ccc(Cl)cc2)[C@H](CO)O1)c1ccccc1F,-2.7,-0.2,1.0,0.8,.,.,
COc1ccc(OC)c(NC(=O)NNC(=O)CCCOc2ccc(Cl)cc2C)c1,-0.5,1.7*,-3.3,-1.2,0.028,i,
CC(=O)Nc1ccc(S(=O)(=O)Nc2nc3ccc([N+](=O)[O-])cc3s2)cc1,5.3,3.4*,-5.1,9.6,-0.155,i,
CCOC(=O)c1sc2nc(C)nc(NCc3cccnc3)c2c1C,-0.7,0.1,8.1,7.0,.,.,
